Reference: PubChem BioAssay AID2156 (Johns Hopkins Ion Channel Center, 2009)
About 3,400 (1.1%) of roughly 310,000 compounds were called active.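 The calls were made as follows: active = fluorescence ratio B-score at most minus 3 library SDs, with starting brightness B-score within 2 library SDs (cut at about -5.5 in these data); inactive = the rest, inconclusive results apart.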 The list comes from a sample in which actives are over-represented; it also holds similar structures and randomly drawn compounds. Square brackets hold non-standard residues; d marks the D form. Peptide text beside a SMILES is read from it. * marks the point of attachment. ξ: configuration not given here. Cbz = O=C(OCc1ccccc1)*; ξL = CC(C)CC(N)C(=O)O; Bz = O=C(c1ccccc1)*; ξP = O=C(O)C1CCCN1

The molecules below were run against Potassium voltage-gated channel subfamily KQT member 2 (Rattus norvegicus) (UniProt O88943) (assay: KCNQ2 channel blockers in CHO-K1 cells – cell-based, FluxOR thallium flux, B-score, primary screen (AID 2156)). Conditions: 20 min, at 10 µM; active compounds read low.
Potassium voltage-gated channel subfamily KQT member 2 (Rattus norvegicus), sequence (O88943 whole entry, looked up): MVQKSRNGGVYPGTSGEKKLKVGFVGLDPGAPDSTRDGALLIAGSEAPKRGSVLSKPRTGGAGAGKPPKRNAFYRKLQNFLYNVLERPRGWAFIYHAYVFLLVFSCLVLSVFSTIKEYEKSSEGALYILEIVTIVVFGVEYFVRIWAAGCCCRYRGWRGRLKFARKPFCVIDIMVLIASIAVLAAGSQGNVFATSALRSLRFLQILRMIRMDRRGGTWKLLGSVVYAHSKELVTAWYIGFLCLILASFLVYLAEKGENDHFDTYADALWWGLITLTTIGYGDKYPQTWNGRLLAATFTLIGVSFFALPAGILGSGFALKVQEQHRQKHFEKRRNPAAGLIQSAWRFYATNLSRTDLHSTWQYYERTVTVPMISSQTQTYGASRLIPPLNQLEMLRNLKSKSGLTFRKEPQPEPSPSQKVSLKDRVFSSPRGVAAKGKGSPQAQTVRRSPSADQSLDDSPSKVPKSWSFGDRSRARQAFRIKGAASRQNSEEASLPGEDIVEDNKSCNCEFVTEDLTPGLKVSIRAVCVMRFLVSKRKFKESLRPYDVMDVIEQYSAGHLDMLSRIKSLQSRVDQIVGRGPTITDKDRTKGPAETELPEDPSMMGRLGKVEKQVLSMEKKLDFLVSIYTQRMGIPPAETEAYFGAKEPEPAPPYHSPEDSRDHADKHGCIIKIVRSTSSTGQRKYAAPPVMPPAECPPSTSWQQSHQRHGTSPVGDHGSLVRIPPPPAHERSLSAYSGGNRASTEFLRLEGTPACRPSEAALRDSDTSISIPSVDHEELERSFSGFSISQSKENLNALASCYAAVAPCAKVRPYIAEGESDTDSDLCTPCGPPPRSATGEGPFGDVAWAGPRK

Compound | B-score
CCc1noc(C)c1C(=O)Oc1ccc(N(C)S(=O)(=O)c2ccc(C)c(C)c2)cc1 | -6.86 (active)
CCC(O)C1CCN(Cc2cn(-c3ccc(OC)cc3)nc2-c2cccc(F)c2)CC1 (stereo not given) | inactive
O=C(COC(=O)Cn1[nH]c(=O)c2ccccc2c1=O)Nc1c(Cl)cccc1C(F)(F)F | inactive
Cc1ccnc(NC(=O)CCC(=O)N(CC(=O)NCc2ccccc2)Cc2ccco2)c1 | -0.05 (inactive)
CCCCN(C(=O)c1ccc(C)o1)c1c(N)n(CCCC)c(=O)[nH]c1=O | inactive
CCCCCCOc1ccc(OC(=O)c2cccnc2)cc1 | inactive
COc1ccccc1NC(=O)C(C)OC(=O)CC1CCCC1 (stereo not given) | -1 (inactive)
O=C(NC1CCCC1)C(c1ccco1)N(C(=O)c1csnn1)c1ccccc1 (stereo not given) | inactive
CCc1noc(C)c1C(=O)Nc1nc(-c2ccccc2)cs1 | -0.22 (inactive)
CC(OC(=O)CCCOc1ccccc1)C(=O)Nc1ccc(Cl)cn1 (stereo not given) | inactive
CCN(CC)S(=O)(=O)c1ccc(N2CCOCC2)c(C(=O)O)c1 | inactive
O=C(Nc1ccccc1-c1ccccc1)c1ccccc1[N+](=O)[O-] | -3.5 (inactive)
O=C(/C=C/c1ccccc1)N/C(=C/c1ccccc1)C(=O)Nc1ccccc1O | -0.61 (inactive)
Cc1ccc(N2C(=O)C3C(c4ccccc4)(C2=O)C3(c2ccccc2)c2ccccc2)cc1 (stereo not given) | -9.48 (active)
CCC1CCC/C1=N\NC(=O)c1ccc(Cl)cc1 (stereo not given) | inactive
CCOC(=O)C(Cc1ccc(N)cc1)N1C(=O)c2ccccc2C1=O (stereo not given) | inactive
CC(C)CC(NC(=O)C1CCCN1C(=O)[C@@H](C)NC(=O)OCc1ccccc1)C(=O)NCC(N)=O (stereo not given in full) (Cbz-[dA][ξP][ξL]G-NH2) | inactive
CCc1ccc2c(c1)C(c1ccc([N+](=O)[O-])cc1)=NNC(c1ccccc1)=N2 | -0.01 (inactive)
Cc1ccc(CNC(=O)CN2CCN(Cc3ccc(Cl)cc3)C2=O)cc1 | -0.18 (inactive)
COc1ccc(CCNC(=O)C(=O)NCC2CCCN2S(=O)(=O)c2cccs2)cc1OC (stereo not given) | inactive
COc1ccc(CNS(=O)(=O)c2cc3c4c(c2)CCN4C(=O)CC3)cc1 | -1.56 (inactive)
COc1ccc(-c2[nH]nc(-c3ccccc3)c2-c2nc3ccccc3[nH]2)cc1 | -7.31 (active)
Cc1cccc(C(C)C)c1NC(=O)COC(=O)C1CC(=O)N(Cc2ccccc2)C1 (stereo not given) | inactive
Cc1ccc2nc(SCC(=O)Nc3cccc4ccccc34)nc(=O)n2c1 | -0.48 (inactive)

Compound | B-score
CCCCN(C)CCCNC(=O)c1cc(-c2cccs2)nc2ccccc12 | inactive
O=C(NN1CCOCC1)c1cccc(F)c1 | inactive
CC(=O)N(C1=C(Cl)C(=O)c2ccccc2C1=O)c1ccc(C(=O)O)cc1 | -10.4 (active)
CC(=O)Nc1ccc(NC(=O)CSc2nnnn2C2CCCCC2)cc1 | -0.45 (inactive)
CCc1ccc(-c2nn(-c3ccccc3)cc2CSC(=N)N)cc1 | -12.4 (active)
Cc1cc(Cl)c2oc(C(=O)N3CCC(O)(c4ccccc4)CC3)c(C)c2c1 | -2.12 (inactive)
CCOc1ccc(NC(=O)CN(C)C(=O)c2c(C)noc2C)cc1OCC | -0.82 (inactive)
COc1cc(C(=O)OCC(=O)N(CC(C)C)C2CCS(=O)(=O)C2)ccc1OCC(C)C (stereo not given) | inactive
COC(=O)c1ccc(C(NC(=O)OCc2ccccc2)/C(F)=C/[C@@H](C)C(=O)O)cc1 (stereo not given in full) | -1.01 (inactive)
O=C(c1ccccc1Oc1ccccc1)N1CCN(c2ccc(F)cc2)CC1 | -3.32 (inactive)
O=C(Cc1ccccc1)N1N=C(c2ccncc2)CC1(O)C(F)(F)F (stereo not given) | inactive
CCN1C(=O)[C@H]2[C@@H](c3ccc(C)cc3)N3C(=O)N(c4cccc(Br)c4)C(=O)[C@@]3(CC)[C@H]2C1=O | -0.8 (inactive)
Cc1ccccc1OCc1nnc(SCC(=O)N2c3ccccc3Sc3ccc(Cl)cc32)o1 | -7.73 (active)
COc1ccc(S(=O)(=O)N2CCOC23CCN(S(=O)(=O)c2ccc([N+](=O)[O-])cc2)CC3)cc1 | -0.03 (inactive)
COc1ccccc1C(=O)NC(CCSC)C(=O)NNC(=O)c1ccccc1C (stereo not given) | inactive
CSc1ccc(/C=C2\NC(=O)NC2=O)cc1 | inactive
Cc1ccc(N=C2SCCCN2C(=O)c2cccc(N3C(=O)CCC3=O)c2)cc1Cl | inactive
CCC(CC)c1nnc(NC(=O)C2=COCCO2)s1 | -0.29 (inactive)
CSCc1cc(N(C)C)nc(SCc2ccc(Cl)cc2Cl)n1 | -9.71 (active)
CC(C)(C)[C@H]1C=C(C(=O)NCc2ccccc2)O[C@@H](OCc2ccc(CO)cc2)C1 | -1.3 (inactive)
Cc1ccc(SCC(=O)Nc2ccc3c(c2)OCCO3)cc1 | inactive
O=C(CN1CCN(c2ccc(Cl)cc2)CC1)NCc1cccs1 | -0.84 (inactive)
Cc1ccc(S(=O)(=O)N2CCN(C(=O)Cc3sc(C)nc3-c3ccc(F)cc3)CC2)c(C)c1 | -0.7 (inactive)
CC(C)CN(C(=O)COC(=O)c1ccc2ccccc2c1)c1c(N)n(Cc2ccccc2)c(=O)[nH]c1=O | inactive

Compound | B-score
COc1ccc(C)cc1NC(=O)Nc1ccccc1SC | inactive
C=CCOc1ccc(/C=C/C(=O)OCC(=O)NC(C)c2ccc(F)cc2)cc1 (stereo not given) | inactive
CC1CCN(c2ccc(-c3ccc(NC(=O)c4ccco4)cc3)nn2)CC1 | inactive
CCOC(=O)N1CCN(C(=O)COc2ccc3oc4c(c3c2)CCCC4)CC1 | inactive
O=C(NCCCN1CCCC1=O)c1cccc(S(=O)(=O)NCc2ccccc2)c1 | -0.85 (inactive)
Cc1ccc(O)c(CNc2nc3ccccc3n2C)c1 | inactive
Cc1cc(NC(=O)CSc2nc3cc(Cl)ccc3c(=O)n2Cc2ccco2)no1 | inactive
Cc1ccc(SCC(=O)c2cc(C)c(OC(=S)N(C)C)c(C)c2)cc1 | -7.36 (active)
CC1=C(C(=O)Nc2ccccc2)C(c2cccs2)C(C#N)=C(SCC#N)N1 (stereo not given) | -6.59 (active)
Cc1cccc(N2CCN(C(c3ccc(N(C)C)cc3)c3nnnn3C(C)(C)C)CC2)c1C (stereo not given) | -6.02 (active)
CCOC(=O)C1CCc2nc3ccccc3c(=O)n21 (stereo not given) | inactive
Cc1ccc2c(c1)N(CC(=O)N(Cc1ccccn1)Cc1ccco1)C(=O)C(C(C)C)O2 (stereo not given) | -7.54 (active)
COc1ccc(Cl)cc1NC(=O)CN(C)Cc1ccc(OC)c(OC)c1 | -7.16 (active)
O=C(NC(Cc1ccccc1)C(=O)N1CCCC1C(=O)O)c1ccccc1 (stereo not drawn) (Bz-Phe-Pro-OH; configuration not given here) | -0.06 (inactive)
O=C(C1=C[C@H](c2ccc(C(F)(F)F)cc2)C[C@H](OCc2ccc(CO)cc2)O1)N1CCN(Cc2ccccc2)CC1 | -2.67 (inactive)
O=C1Nc2cc(C(=O)N3CCC(N4CCCCC4)CC3)ccc2S/C1=C\c1ccccc1 | -6.65 (active)
COc1ccc(C(=O)c2c3ccc([N+](=O)[O-])cc3[n+]([O-])n2CCCN)cc1 | -0.22 (inactive)
COc1ccc(C(CNC(=O)c2cccc(S(=O)(=O)Nc3ccccc3Cl)c2)N2CCOCC2)cc1 (stereo not given) | inactive
Cn1cccc1C(=O)NNC(=O)COc1ccc(Br)cc1 | -0.05 (inactive)
CCOc1cc(N2CCOCC2)c(OCC)cc1NC(=O)COc1cccc(Cl)c1 | inactive
CN(CC(=O)Nc1cccc(F)c1)C(=O)C1CSC2(C)CCC(=O)N12 (stereo not given) | -0.47 (inactive)
Cc1ccc(C2=Nc3c(ccc4ccccc34)C(c3ccncc3)=NN2)cc1 | -7.02 (active)
O=C(NCc1ccccc1Cl)C1CCCN1S(=O)(=O)c1ccc(F)cc1 (stereo not given) | -6.35 (active)
COc1ccc(COC(=O)NC(C(=O)O)c2ccccc2)cc1 (stereo not given) | inactive

Compound | B-score
CCOc1ccc(C(C)=O)cc1COC(=O)CNC(=O)c1cccs1 | inactive
O=C(NCCCO)c1cc2c([nH]c3ccccc32)c(-c2ccc(F)cc2)n1 | inactive
Cc1ccc(S(=O)(=O)N2CCN(C(=O)c3ccc(-n4cncn4)c([N+](=O)[O-])c3)CC2)cc1 | -0.29 (inactive)
CCCCn1c(N)c(N(CCOC)C(=O)c2cccc(S(=O)(=O)N(C)c3ccccc3)c2)c(=O)[nH]c1=O | -0.06 (inactive)
COc1ccc(C(=O)CN2C(=O)NC3(CCc4ccccc43)C2=O)c(OC)c1 (stereo not given) | inactive
O=C(CCN1C(=O)C2CCCCC2C1=O)Nc1ccc(OC(F)F)cc1 (stereo not given) | -1.21 (inactive)
Cc1cccc(C(=O)OC(C)C(=O)NC2CCCc3ccccc32)c1O (stereo not given) | -7.78 (active)
Cc1ccc(S(=O)(=O)N(C)C)cc1NC(=O)COC(=O)c1c(C)noc1C | -0.34 (inactive)
CC(C)n1c(NCc2c[nH]c3ccccc23)nc2ccccc21 | -8.14 (active)
CC(=O)CC[C@@H](C)O[C@@H]1OC(C)[C@H](O)CC1O (stereo not given in full) | -0.8 (inactive)
CN1CCN(C2Cc3ccc(Cl)cc3Sc3ccc(F)cc32)CC1 (stereo not given) | -4.84 (inactive)
Cc1ccc(-c2nc3ccccc3[nH]2)cc1N | -0.17 (inactive)
CC(OC(=O)CNC(=O)c1cccc(F)c1)C(=O)NC1CCCCC1C (stereo not given) | inactive
NC(=O)c1ccsc1NC(=O)COC(=O)Cc1n[nH]c(=O)c2ccccc12 | -1.74 (inactive)
CS(=O)(=O)n1nc(-c2ccccc2)nc1NCc1ccco1 | -0.02 (inactive)
O=C1[C@H]2[C@@H](c3ccc(Cl)cc3)N3C(=O)N(c4cccc(F)c4)C(=O)[C@@]3(Cc3ccccc3)[C@H]2C(=O)N1C1CCCCC1 | inactive
CC1(c2nnc(Cc3ccccc3)o2)CC(c2ccccc2F)=NO1 (stereo not given) | inactive
CCN1C(=O)[C@@H]2[C@@H](c3ccc(-c4ccc(OC)cc4)c(OC)c3)N3CCC[C@@]3(C(=O)OC)[C@@H]2C1=O | inactive
COc1ccc(Cl)cc1NS(=O)(=O)c1cccc(C(=O)NC2CCC(O)CC2)c1 (stereo not given) | inactive
CCc1ccc2ncc(C(=O)c3ccccc3)c(N3CCOCC3)c2c1 | -9.81 (active)
COC(=O)C1=C(C)N(C(C)c2ccccc2)C(=O)/C1=C\c1ccco1 (stereo not given) | -8.53 (active)
CN(Cc1c(F)cccc1Cl)C(=O)CNC(=O)c1ccc2c(c1)OCO2 | -1.89 (inactive)
Cc1ccc(NC(=O)C2CC(=O)N(c3ccc4c(c3)OCCO4)C2)cc1S(=O)(=O)N1CCCCCC1 (stereo not given) | -1.45 (inactive)
